# In PubChem BioAssay AID848 (Columbia University Molecular Screening Center, 2007):
# Hit rate of the full screen: of about 93,000 compounds, about 160 (0.17%) were called active. What follows is part of a selection rich in actives, with near analogues and random picks from the rest. A number with no mark means an inactive call.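 Rule for the calls: active = cell count reduction exceeding the screen mean by over 5 SD, scaled to untreated wells per plate (cut at about 78% in these data); inactive = the rest.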
# Test: cytotoxicity in TNFa-stimulated HUVEC, primary screen, cytotoxicity control for VCAM1 expression modulator project, imaging, Hoechst nuclei count (AID 848);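 note: cells counted after 24 h of TNF alpha exposure following the 1 h pretreatment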
# Details: HUVEC TNFalpha-stimulated, at 2 µM, active compounds read high
row,Compound,cell count reduction
1,Cc1ccc(-n2c(CNc3ccc(F)cc3)nnc2SCC(=O)N2CCOCC2)cc1,-20.7%
2,COc1ccc(/C=N/Nc2nc3ccccc3c(=O)[nH]2)cc1,18.9%
3,CC(=O)N/C(=C/c1ccc(Cl)cc1)C(=O)NCCc1c[nH]c2ccccc12,-23.5%
4,O=C(CNC(=O)OCc1ccccc1)Oc1cc2oc(=O)cc(-c3ccccc3)c2cc1Cl,0%
5,O=C(Oc1ccccc1)Oc1ccc2c(c1)oc(=O)c1ccccc12,-8.6%
6,COc1ccc(-c2c(C(C)=O)c(C)nc3sc4c(=O)n(-c5ccc(C)cc5)nnc4c23)cc1,-14.8%
7,CC(C)(C)c1ccc(OC2=CS(=O)(=O)c3ccccc32)cc1,-12%
8,O=C(c1ccccc1)C(Cn1cncn1)C(Sc1ccccc1)c1ccccc1 (stereo unspecified),-17.7%
9,C=CCn1c(SCC(=O)c2c(N)n(C)c(=O)n(C)c2=O)nc2sc(CC)cc2c1=O,-45.1%
10,Cc1ccc(CNC(=O)CCNC(=O)Cn2ccc3ccccc3c2=O)cc1,-15.5%
11,Cc1n[nH]c(=S)n1/N=C/c1ccc(Br)o1,-5.8%
12,COc1cc(OC)cc(C(=O)NC(=S)N2CCN(c3ccc(C(F)(F)F)cc3[N+](=O)[O-])CC2)c1,-5.1%
13,CC(C)c1ccc(/C=C/C(=O)NNC(=O)c2cccnc2)cc1,-4.2%
14,CCCNS(=O)(=O)c1ccc2c(c1)CCCN2C(C)=O,100% (active)
15,COC(=O)c1ccc(C2C(Oc3ccccc3C)C(=O)N2CCc2ccc(OC)c(OC)c2)cc1 (stereo unspecified),-15.9%
16,CCCc1ccc(OCc2ccc(C(=O)N/N=C/c3cccc([N+](=O)[O-])c3)o2)c(OC)c1,11.6%
17,Clc1ccc(-c2cc(COc3ccccc3)no2)cc1Cl,2%
18,Cc1ccc(NC(=O)CN2CCc3ccccc3C2)cc1,-11.7%
19,O=C(NCc1cccnc1)c1cccnc1Sc1ccc(Cl)cc1,-20.6%
20,CSc1nc2ccccc2cc1/C=C(\C#N)c1ccc(Cl)cc1Cl,-9%
21,Cc1ccc(Oc2ccc3c(c2)C(=O)N(c2cccc4cccnc24)C3=O)cc1,16.6%
22,CCOC(=O)C1=C(C)Nc2sc(C(=O)c3ccc(Br)cc3)c(N)c2C1c1ccc(C(=O)OC)cc1 (stereo unspecified),-15.9%
23,O=C(N/N=C\c1ccc(-c2ccc(Cl)c(Cl)c2)o1)C(=O)N1CCCC1,-10.6%

row,Compound,cell count reduction
1,O=C(Nc1cc(C(F)(F)F)ccc1Cl)c1cc2nc3c(c(C(F)(F)F)n2n1)CCCC3,-32.1%
2,O=C(Nc1ccccc1Cl)O/N=C(/c1ccccc1)c1ccccn1,9.5%
3,COc1cc(/C=N/O)cc(Br)c1OS(=O)(=O)c1ccc(C)cc1,-20%
4,COc1ccc2c(Cl)c(C(=O)NCc3ccco3)sc2c1,-12%
5,O=C(Nc1ccccc1)c1ccc2nsnc2c1,5.4%
6,c1ccc(CSc2ncnc3c2sc2nc(N4CCOCC4)c4c(c23)CCCC4)cc1,-21.4%
7,Cc1cc(C)n2nc(C(=O)NC(C)(C)C)nc2n1,14.4%
8,CCOC(=O)/C(=C\c1ccc([N+](=O)[O-])cc1)C(=O)c1cc(C(C)=O)c(Nc2ccccc2)s1,5.8%
9,O=C(NC1CC1)c1ccc2c(c1)NC(=O)c1ccccc1S2,-13.8%
10,CC(C)(C)NS(=O)(=O)c1ccc(NC(=O)NC2CCCCC2)cc1,2.5%
11,CCC(=O)NNc1cc(=O)c2c(=O)n(C)c(=O)n(C)c2[nH]1,13%
12,COCCCNCC(=O)Nc1sc(C)c(C)c1C(=O)OC,-27.9%
13,CC(C(=O)Nc1ccc(F)c(F)c1F)N1CCCCCC1 (stereo unspecified),0%
14,C=CCn1c(-c2ccc(Cl)cc2)ccc(C#N)c1=O,4.1%
15,O=C(CSc1nnc(-c2c[nH]c3ccccc23)o1)c1ccccc1,-13.6%
16,CN(C)C(CNC(=O)CCCOc1ccccc1)c1ccco1 (stereo unspecified),-22.1%
17,Cc1c(NC(=O)/C=C/C(=O)O)cccc1[N+](=O)[O-],-2.4%
18,O=C(Cc1ccc2c(c1)CCCC2)Nc1ccccc1Cl,7.2%
19,COc1ccc(CCNC(=S)NC(=O)/C=C/c2ccc(C)cc2)cc1OC,-29.7%
20,O=S(=O)(N/N=C\c1cccn1-c1ccccc1)c1ccc2ccccc2c1,-15.3%
21,Cc1nnc(NC(=O)CSc2nc(C3CCCCC3)nc3ccccc23)s1,-7.9%
22,O=C(/C=C/c1ccco1)Nc1ccc(Oc2ccccc2)cc1,-16.8%
23,C(=N/N1CCN(c2ccccc2)CC1)/c1cccs1,-6.5%

row,Compound,cell count reduction
1,Clc1ccc(-n2nnnc2CN2CCCCC2)cc1Cl,-12.5%
2,CCOc1cccc(SCc2noc(C(=O)NC(C)C)c2C(=O)O)c1,-41.1%
3,CCC(=O)NCCc1nc2ccccc2n1CC,14.3%
4,Cc1cccc(N(C(=O)c2ccc(CN3CCOCC3)o2)C(C(=O)NC2CCCCC2)c2ccc(F)cc2)c1 (stereo unspecified),-36.1%
5,CCC(=O)Nc1ccc(C(=O)Nc2cccc(OC)c2)cc1,-29.2%
6,CC(C)C(=O)Nc1cccc(NC(=S)NC(=O)C(c2ccccc2)c2ccccc2)c1,-31.2%
7,COC(=O)CNC(=O)c1ccccc1[N+](=O)[O-],-19.5%
8,CCCCNC(=O)CSc1nc2ccc(NC(=O)CSc3nnc(COc4ccccc4C)n3C)cc2s1,-20.8%
9,Cc1cc(-c2cccs2)nc(-n2cccc2)n1,3.7%
10,O=C(CSc1nc2ccccc2o1)N1c2ccccc2Sc2ccc(Cl)cc21,4.3%
11,CCNC(=S)N1CCN(C(=O)c2ccco2)CC1,15%
12,O=C1CCN(C(=O)Nc2ccccc2)N1,-11.8%
13,O=C1CSC(c2ccccc2)N1c1nc(-c2ccc(Cl)cc2Cl)cs1 (stereo unspecified),12.4%
14,C/C(=N\NS(=O)(=O)c1cccc([N+](=O)[O-])c1)c1cc2ccccc2o1,-56%
15,Cc1ccc(-n2nc(N)c3c(=O)oc(N(C)C)nc32)cc1,5%
16,COc1ccc(CN2CCn3ncc(C(=O)Nc4ccc(Cl)cc4Cl)c3C2=O)cc1,-5.8%
17,CCCCOC(=O)Cn1c(=O)n(CC(=O)OCCCC)c2cc(C)ccc21,-29.5%
18,CC1(C)Cc2c(sc3nc(SCC(=O)NCc4ccccc4)n(-c4ccccc4)c(=O)c23)CS1,-2.4%
19,CC(=O)N1CCc2cc(S(=O)(=O)Nc3ccccc3N3CCN(C)CC3)ccc21,-25.4%
20,CN1/C(=c2/s/c(=C3/C(=O)N(c4ccccc4)NC3=Nc3ccccc3)n(C)c2=O)C(C)(C)c2ccccc21,3.8%
21,CCC(C(=O)NCc1ccc(OC)cc1)n1nc(C)n2c(cc3occc32)c1=O (stereo unspecified),-4.6%
22,CN(C)/C=C/C(=O)c1ccccc1F,-9%
23,CC(=O)N1CCCc2cc(S(=O)(=O)CCC(=O)N3CCN(c4ccccc4)CC3)ccc21,-22.4%

row,Compound,cell count reduction
1,CN(C)Cc1ccccc1C1(O)c2ccccc2CSc2ccccc21 (stereo unspecified),12.2%
2,CSc1cc(C)n(-c2ccccc2C)c(=S)c1C(C)=O,-11.4%
3,C=CCNc1cnn(-c2ccc(C)cc2)c(=O)c1Cl,-7.9%
4,COc1ccc(NS(=O)(=O)c2ccc(NC(=S)NC(=O)CC(C)C)cc2)cc1,-22.5%
5,COc1ccccc1-c1n[nH]c2c1[C@H](C)CC[C@H]2C(C)C,-1.8%
6,CC1CN(c2nc(-c3ccccc3)nnc2-c2ccccc2)CC(C)O1 (stereo unspecified),-11%
7,Cc1cc(C)c2cc(CN(Cc3nnnn3Cc3ccc(F)cc3)C3CCCC3)c(=O)[nH]c2c1,-8.7%
8,Cc1cc([N+](=O)[O-])c(N2CCC[C@@H]2C(=O)O)c([N+](=O)[O-])c1,-11.9%
9,Cc1cccc(N2CCN(S(=O)(=O)c3ccc4[nH]c(=O)c(=O)[nH]c4c3)CC2C)c1 (stereo unspecified),-4.3%
10,COc1ccc(Oc2coc3cc(OC(=O)c4cncc(Br)c4)ccc3c2=O)cc1,7%
11,COC(=O)c1cccc(N(C(=O)c2ccco2)C(C(=O)NC2CCCC2)c2ccco2)c1 (stereo unspecified),1.3%
12,O=C(Nc1ccccc1)O/N=C1\CCCCC1c1ccc([N+](=O)[O-])cc1[N+](=O)[O-] (stereo unspecified),-15.6%
13,CNC(=S)NNC(=O)c1sccc1OCc1ccccc1,-14.5%
14,O=C1CCCC2=C1C(c1ccccc1)n1c(s/c(=C/c3cccc(F)c3)c1=O)=N2 (stereo unspecified),-15.2%
15,CSCc1cc(N(C)C)nc(SCc2ccc(Cl)cc2Cl)n1,-3%
16,CC1CC(C)CN(C(=O)CSc2nnc(CSc3ncccn3)n2C)C1 (stereo unspecified),-24.8%
17,Cc1ccc(N2CCN(C3=NC(=O)/C(=C\c4cccs4)S3)CC2)cc1,-5.4%
18,CCSc1nnc(-c2cc3c(s2)-c2ccccc2CC3)o1,-4.1%
19,Cc1cc2[nH]ncc2cc1NC(=S)NC(=O)c1ccccc1,-6%
20,O=C(CSc1ccc(/C=N/NC(=O)c2cccc(F)c2)o1)Nc1ccccc1,-19.1%
21,Fc1ccccc1COc1ccccc1CNCc1ccncc1,2.6%
22,Cc1ccc(S(=O)(=O)N(CC(=O)NCCSC2CCCCC2)c2ccccc2F)cc1,-49.8%
